Measured values reported in PubChem BioAssay AID588331 (National Center for Advancing Translational Sciences (NCATS), 2011).
Results filed as inconclusive are left out. Active and inactive are the calls of the source. Calls come from the whole dose curve; as a rule, active = well fitted inhibition curve with a large enough effect; inconclusive = small, poorly fitted or top-dose-only effect; inactive = flat fitted curve, though single readings scatter.

Each molecule was assayed on Trypanosoma brucei 6-phosphofructokinase (PFK) (assay: Confirmatory Assay to Find Inhibitors of T. brucei phosphofructokinase: High F6P). Details: Kinase-Glo luminescence; series mostly up to 57.5 µM; activity change, negative = inhibition: at the top concentration.
Source text: Various species of the protozoan family Trypanosomatidae are responsible for a range of serious human diseases in tropical and subtropical areas of the world. […] Many of the disorders caused by trypanosomatids are fatal if left untreated, but most currently used drugs are inefficient and toxic. […] Oxidative metabolism involving the mitochondrial tricarboxylic acid cycle and oxidative phosphorylation are repressed in these parasites, and recent RNA interference (RNAi) experiments have shown that even partial depletion of certain individual glycolytic enzymes can lead to the death of cultured parasites. One such glycolytic enzyme, phosphofructokinase (PFK), catalyzes the formation of fructose-1,6-bisphosphate (F1,6BP) and ADP from fructose-6-phosphate (F6P) and ATP, and in many metabolic circumstances makes an important contribution to the control of flux through the glycolytic pathway. As a specific glycolytic target, PFK is particularly attractive as it catalyzes the first irreversible step in glycolysis, and structural and kinetic studies have shown very substantial and essential differences from corresponding host enzymes, allowing for the discovery of parasite-selective inhibitors. A luminescent secondary assay was also performed that used luciferase-based nucleotide detection (ADP-Glo, Promega) similar to the qHTS, but that alternatively used saturating concentrations (10x Km concentrations) of ATP or F6P to determine if inhibitor potencies were shifted due to particular substrate competition. […] NIH Molecular Libraries Probe Production Network [MLPCN] NIH Chemical Genomics Center [NCGC] Grant: 1 R03 MH092153-01 PI Name: Malcolm Walkinshaw, University of Edinburgh
Substrate buffer was dispensed into white, solid 1536-well plates at 3 uL/well in 0.1M triethanolamine (TEA) buffer, pH 8.0, containing final concentrations of 5 mM MgCl2 and 0.01% Tween20. Standard substrate buffer contained 0.5 mM fructose-6-phosphate (F6P) and 0.1 mM ATP, high ATP substrate buffer contained 0.5 mM fructose-6-phosphate (F6P) and 1mM ATP, high F6P substrate buffer contained 5mM fructose-6-phosphate (F6P) and 0.1 mM ATP, and high ATP/F6P buffer contained 5 mM fructose-6-phosphate (F6P) and 1 mM ATP. Then, 23 nl of compounds or DMSO were delivered to each well using a pin tool. One uL of T. brucei PFK (0.1 M TEA, 0.01% Tween20, 0.1% bovine serum albumin (BSA) and 1.25 nM PFK, final concentrations) was then dispensed, and plates were incubated at room temperature for 45 min. The luminescent detection reagent, Kinase-Glo Plus (Promega), was then added at 2ul/well and incubated for ten minutes at room temperature. The plates were measured on a ViewLux plate reader for luminescent signal using a clear filter with a one second exposure. The %Activity was determined from the corrected luminescence values. 1x (1.25nM) and 0x PFK enzyme controls (untreated) were included to normalize %Activity of identified inhibitors; 0x enzyme values corresponded to 100%Activity (full inhibition), while 1x PFK enzyme values were used to normalize 0% Activity (no inhibition).

Activity change, negative = inhibition, inactive:
Cc1cc(NS(=O)(=O)C2CCN(C(=O)Cc3ccc(Cl)c(Cl)c3)CC2)no1 -0.566%
Cc1cc(NS(=O)(=O)c2ccc(NC(=O)c3ccc(Cl)c(Cl)c3)cc2)no1 -3.99%
Cc1cc(NS(=O)(=O)c2ccc(NC(=O)Cc3ccc(C)c(C)c3)cc2)no1 -3.32%
CCOC(=O)c1cccc(NS(=O)(=O)c2ccc(NC(=O)Cc3ccc(Cl)c(Cl)c3)cc2)c1 6.32%
Cc1cc(NS(=O)(=O)c2ccc(NC(=O)C(C)(C)c3ccc(Cl)c(Cl)c3)cc2)no1 -0.0491%
COc1ccc(CC(=O)Nc2ccc(S(=O)(=O)Nc3cc(C)on3)cc2)cc1C 1.36%
Cc1cc(NC(=O)c2csc(NC(=O)Cc3ccc(Cl)c(Cl)c3)n2)no1 2.82%
Cc1cc(NS(=O)(=O)CCNC(=O)Cc2ccc(Cl)c(Cl)c2)no1 4.19%
COc1ccc(CC(=O)Nc2ccc(S(=O)(=O)Nc3cc(C)on3)cc2)cc1OC 4.52%
Cc1cc(NS(=O)(=O)c2ccc(NC(=O)Cc3ccccc3)cc2)no1 -9.12%
Cc1cc(NC(=O)c2ccc(NC(=O)Cc3ccc(Cl)c(Cl)c3)cc2)no1 3.41%
Cc1cc(N[S+](=O)([O-])c2ccc(NC(=O)Cc3ccc(Cl)nc3)cc2)no1 -2.67%
Cc1cc(NS(=O)(=O)c2ccc(NS(=O)(=O)Cc3ccc(Cl)c(Cl)c3)cc2)no1 7.09%

Potency, active:
O=C(Cc1ccc(Cl)c(Cl)c1)Nc1ccc(S(=O)(=O)Nc2ccc(C(=O)O)cc2)cc1 4.11 µM
Cc1cc(NS(=O)(=O)c2ccc(NC(=O)Cc3ccc(Cl)c(Cl)c3)cc2)on1 3.26 µM
O=C(Cc1ccc(Cl)c(Cl)c1)Nc1ccc(S(=O)(=O)Nc2cncnc2)cc1 9.19 µM
Cc1cc(NS(=O)(=O)Cc2ccc(NC(=O)Cc3ccc(Cl)c(Cl)c3)cc2)no1 16.3 µM
Cc1cc(NS(=O)(=O)c2ccc(NC(=O)Cc3ccc(Cl)c(Cl)c3)cc2)no1 3.66 µM
Cc1cc(N[S+](=O)([O-])c2ccc3cc(NC(=O)Cc4ccc(Cl)c(Cl)c4)ccc3c2)no1 36.6 µM
Cc1cc(NS(=O)(=O)c2ccc(NC(=O)Cc3ccc(Cl)c(F)c3)cc2)no1 8.19 µM
Cc1cc(NS(=O)(=O)c2ccc(NC(=O)Cc3ccc(Cl)c(C(F)(F)F)c3)cc2)no1 5.8 µM
O=C(Cc1ccc(Cl)c(Cl)c1)Nc1ccc(S(=O)(=O)Nc2cccc(C(=O)O)c2)cc1 4.61 µM
Cc1cc(NS(=O)(=O)c2ccc(N(C)C(=O)Cc3ccc(Cl)c(Cl)c3)cc2)no1 10.3 µM
Cc1cc(N(C)S(=O)(=O)c2ccc(NC(=O)Cc3ccc(Cl)c(Cl)c3)cc2)no1 16.3 µM
Cc1cc(NS(=O)(=O)c2ccc(NC(=O)Cc3ccc(Cl)cc3)cc2)no1 20.6 µM
O=C(Cc1ccc(Cl)c(Cl)c1)Nc1ccc(S(=O)(=O)Nc2ccn[nH]2)cc1 5.8 µM
O=C(Cc1ccc(Cl)c(Cl)c1)Nc1ccc(S(=O)(=O)Nc2ccon2)cc1 2.06 µM
O=C(Cc1ccc(Cl)c(Cl)c1)Nc1ccc(S(=O)(=O)O)cc1 5.17 µM
Cc1cc(NS(=O)(=O)c2ccc(NC(=O)Cc3ccc(Cl)c(Cl)c3)cc2)n(C)n1 13 µM
Cc1cc(NS(=O)(=O)c2ccc(C(=O)NCc3ccc(Cl)c(Cl)c3)cc2)no1 25.9 µM
O=C(Cc1ccc(Cl)c(Cl)c1)Nc1ccc(S(=O)(=O)Nc2cccc(O)c2)cc1 14.6 µM
